From paper PMC4336329 (PLoS ONE, 2015)
In all, about 310,000 compounds went through this assay and about 2,200 (0.71%) showed an effect of 50% or more. Effects have a minus sign here. The full list was thinned out, with strong results kept by preference.

biological target: human ether-à-go-go-related gene (hERG) potassium channel (human, UniProt Q12809); assay: primary screen, population patch clamp on CHO cells stably expressing hERG; higher = less effect of the substance
Sequence (Q12809 whole entry, looked up): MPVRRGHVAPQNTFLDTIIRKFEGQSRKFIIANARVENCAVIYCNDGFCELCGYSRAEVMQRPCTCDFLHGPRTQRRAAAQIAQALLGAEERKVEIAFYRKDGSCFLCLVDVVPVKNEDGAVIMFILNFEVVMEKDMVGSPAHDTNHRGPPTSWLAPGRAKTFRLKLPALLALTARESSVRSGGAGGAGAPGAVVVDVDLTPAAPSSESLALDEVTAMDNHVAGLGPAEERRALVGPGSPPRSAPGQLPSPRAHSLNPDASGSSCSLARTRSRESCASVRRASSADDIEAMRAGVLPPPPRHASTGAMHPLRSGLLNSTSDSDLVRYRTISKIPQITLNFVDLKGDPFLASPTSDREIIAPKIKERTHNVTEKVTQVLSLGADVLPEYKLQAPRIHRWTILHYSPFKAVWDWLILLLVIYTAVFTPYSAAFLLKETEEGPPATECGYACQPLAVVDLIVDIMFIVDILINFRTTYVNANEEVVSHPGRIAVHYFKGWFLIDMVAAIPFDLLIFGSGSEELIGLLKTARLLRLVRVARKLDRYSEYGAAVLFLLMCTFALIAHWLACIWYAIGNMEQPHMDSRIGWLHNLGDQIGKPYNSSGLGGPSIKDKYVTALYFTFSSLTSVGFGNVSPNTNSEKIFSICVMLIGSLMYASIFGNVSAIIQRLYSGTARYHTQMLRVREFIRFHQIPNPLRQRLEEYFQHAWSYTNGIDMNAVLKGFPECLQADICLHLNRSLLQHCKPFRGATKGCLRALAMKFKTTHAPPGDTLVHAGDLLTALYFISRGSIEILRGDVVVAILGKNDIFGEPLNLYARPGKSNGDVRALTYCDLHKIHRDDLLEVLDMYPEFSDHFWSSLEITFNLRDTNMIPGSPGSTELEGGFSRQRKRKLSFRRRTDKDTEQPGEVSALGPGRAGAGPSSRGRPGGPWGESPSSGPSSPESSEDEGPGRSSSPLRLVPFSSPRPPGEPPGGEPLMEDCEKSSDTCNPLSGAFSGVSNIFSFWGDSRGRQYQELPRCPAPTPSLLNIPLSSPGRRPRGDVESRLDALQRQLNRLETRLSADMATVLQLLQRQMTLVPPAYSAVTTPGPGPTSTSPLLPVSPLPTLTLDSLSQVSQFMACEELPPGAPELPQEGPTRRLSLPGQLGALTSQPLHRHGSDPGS

Point of comparison: `Cc1ccc(OCC(O)Cn2c(=N)n(Cc3ccccc3)c3ccccc32)cc1.Cl` (stereo not shown), “hERG current change (%, negative = inhibition) at 1uM” value -61%. Against it:
- O=C(Nc1ccc(Oc2ccc(Cl)cc2)cc1)c1ncn[nH]1 — higher, 2.59%
- Cc1nn(CC(=O)Nc2ccc(N3CCOCC3)cc2)c(C)c1Cl — higher, 19.7%
- CSc1ccc(CN(C)CC(=O)Nc2c(F)cccc2F)cc1.O=C(O)C(=O)O — higher, 7.89%
- COc1cc2c(cc1OC)C(=O)Cc1ccc3c(c1CN(C)CC2)OCO3 — higher, -39.4%
- COc1ccc2c(c1OC)CN(C)CCc1cc3c(cc1C(O)C2)OCO3 (stereo not shown) — higher, -0.22%
- COc1ccc2c(c1OC)CN(C)CCc1cc3c(cc1C(=O)C2)OCO3 — lower, -84%
- CC(C)(C)NC(=O)CSc1nccn1Cc1ccccc1 — higher, 5.85%
- O=C(ONC1=NCCCCC1)c1cccc([N+](=O)[O-])c1 — higher, 11.8%
- O=[N+]([O-])c1cccc(/C=N/NC2=NCCCCC2)c1 — lower, -70.9%
- Cl.O=[N+]([O-])c1ccccc1/C=N/NC1=NCCCCC1 — higher, -0.325%
- Cc1ccc(Cn2c(=N)n(CC(O)COc3ccccc3)c3ccccc32)cc1.Cl (stereo not shown) — higher, -36.1%
- OC(COc1ccccc1)Cn1c2ccccc2c2ccccc21 (stereo not shown) — higher, 8.25%
- COc1ccc(OCC(O)Cn2c(=N)n(Cc3ccccc3)c3ccccc32)cc1.Cl (stereo not shown) — lower, -76.6%
- Cl.N=c1n(Cc2ccc(Cl)cc2)c2ccccc2n1CC(O)COc1ccccc1 (stereo not shown) — higher, -17.1%
- COc1ccc(OCC(O)Cn2c(=N)n(CCN3CCOCC3)c3ccccc32)cc1.Cl (stereo not shown) — higher, -10.5%
- Cc1cccc(OCC(O)Cn2c(=N)n(Cc3ccccc3)c3ccccc32)c1.Cl (stereo not shown) — higher, -16.4%
- Cl.N=c1n(Cc2ccccc2)c2ccccc2n1CC(O)COc1ccccc1 (stereo not shown) — higher, -55.8%
- C=CCOC(=O)C1=C[C@H](c2ccc(C(F)(F)F)cc2)C[C@H](OCCCCO)O1 — higher, 9.6%
- CCOC(=O)/C(=C/Nc1ccc(F)c(F)c1)[N+](=O)[O-] — higher, 13%
- CCOC(=O)c1ccc(NC(=O)[C@@H](NC(N)=O)C(C)C)cc1 — higher, -0.13%
- NC(=O)c1c(NC(=O)Cn2cc([N+](=O)[O-])cn2)sc2c1CCCC2 — higher, 2.68%
- CCN1C(=O)C(CC(=O)Nc2ccc(F)cc2)N(CCCN2CCN(c3ccc(F)cc3)CC2)C1=S (stereo not shown) — higher, 0.806%
- COc1cc(CN2CCC(Oc3cc(C(=O)NC4CC4)ccc3OC)CC2)cc(OC)c1 — lower, -62%
- COc1ccc(C(=O)NCCc2ccc(C)cc2)cc1OC1CCN(C(C)=O)CC1 — higher, 9.4%
- COc1cccc(CCNC(=O)c2ccc(OC)c(OC3CCN(C(C)C)CC3)c2)c1 — higher, -2.35%
- COc1ccc(C(=O)NC2CC2)cc1OC1CCN(Cc2cc(C)cc(C)c2)CC1 — higher, -57.7%
- COc1ccc(C(=O)NC2CCCCCCC2)cc1OC — higher, 9.08%
